The values below come from ChEMBL document CHEMBL3988442, “University of Dundee, Small-Polar-MMV Screening Library” (2021).

Molecules are shown by their SMILES. Screen size: about 69,000 compounds; about 950 (1.4%) showed an effect of 50% or more. Only a selection was taken, and strong results are over-represented in it overall.

In the test the test system is Mycobacterium tuberculosis. Description: Cornell M. t heat shock assay. Further: in the data most compounds retested in dose-response had high values. The class given is functional, organism-based. Further details: dose or concentration left out as unconfirmed.
Turning to `CC(=O)N1N=C(c2cccs2)OC1C(=O)Nc1ccccc1` (configuration not stated), the “Percent Effect” value is reported as 6.727%. The value for `CCC(N)C(=O)N1CCC(OCc2ccc(Cl)c(Cl)c2)CC1.Cl` (configuration not stated) was 20.26%; that for `COCCC(=O)N1CCOCC2(CCN(Cc3cccs3)C2)C1.O=C(O)C(F)(F)F` (configuration not stated) was -16.95%; that for `O=C1CN(Cc2nnc(-c3ccc(Br)o3)o2)CCN1` was 51.83%.

With `Cc1cnccc1-c1cnn(CCNC(=O)C(C)(C)C)c1C1CC1.Cl`, the “Percent Effect” value is -19.45%. In the case of `Cl.Fc1cccc(F)c1Cn1c(C2CCNCC2)cc2cccnc21` it was -5.947%.

For `CCc1nccn1-c1cccc(C2CCCN2)n1.Cl.Cl` (configuration not stated), the “Percent Effect” value is 8.16%.

For the molecule `COCCN1CCOCC2(CCCN(Cc3cccc(F)c3)C2)C1.O=C(O)C(F)(F)F.O=C(O)C(F)(F)F` (configuration not stated), the “Percent Effect” value is on record as -14.36%. The value for `CN(C)C(=O)CC1CC2(CCN(CC3CC3)CC2)c2cc(F)ccc21.O=C(O)C(F)(F)F` (configuration not stated) was -15.82%.

For `CN1C(=O)CC(c2ccccc2)C12CCN(CCO)CC2.O=C(O)C(F)(F)F` (configuration not stated), the “Percent Effect” value was 13.27%.

On to `Cn1cc(C(NCc2ccc(F)cc2)c2cccc(F)c2)cn1` (configuration not stated), for which the “Percent Effect” value is reported as -7.107%. The value for `O=C(O)C(F)(F)F.O=C1NCC[C@]12CN(CC1CCOCC1)C[C@H]2c1ccccc1` was -6.347%; that for `COCC(=O)N1CCC(=O)N(C2CCCC2)Cc2cc(F)ccc21` was 44.15%. The value for `CCc1ccc2c(C3CN(CC4CCC4)C3)ncn2c1.O=C(O)C(F)(F)F` was 59.23%; that for `CSCC[C@@H](CO)Nc1ccc(-c2nc(-c3ccccc3C)no2)cn1` was -15.48%; that for `FC(F)(F)c1ccc2nc([C@H]3CCN(C4CCC4)C3)[nH]c2c1` was 17.31%. As to `CNC(=O)c1cn(C(C)(C)C)c2ncccc12`, the “Percent Effect” value is listed as 4.278%.

As for `CC(=O)N(Cc1noc(C2CC2)n1)C1CCN(Cc2ccncc2)C1` (configuration not stated), the “Percent Effect” value worked out at -2.088%.

For `COc1ccc(CN(C)c2ccc(-c3nccn3C)nn2)cc1OC`, the “Percent Effect” value was 6.196%.

For the molecule `O=C(CO)N1CCC(F)(F)C2(CCN(c3ccccc3)C2)C1.O=C(O)C(F)(F)F` (configuration not stated), the “Percent Effect” value was 34.47%.

For `I.c1ccc(Sc2ccc3c(c2)OCO3)c(CNC2=NCCN2)c1`, the “Percent Effect” value is 5.756%. In the case of `Cc1cc(NC(=O)CN2C(=O)CC(C)(C)c3ccccc32)no1` it was 6.008%. The value for `Cc1cccc(CN2CCCC3(CCN(C4CCSCC4)C3)C2=O)c1` (configuration not stated) was 68.24%. For `CCCn1cc(-c2ccnc(NC3CCCc4ccccc43)n2)c(C)n1` (configuration not stated), the “Percent Effect” value is on record as 98%. With `Cl.NCC1CCC(c2c(C(=O)NCCO)sc3ccccc23)CC1` (configuration not stated), the “Percent Effect” value came out at 85.23%. The value for `CCN1CCN(C(=O)Cn2nc(C(F)(F)F)c(Br)c2C2CC2)CC1` was -4.049%; that for `Cl.NC(=O)c1ccc(C2CCCNC2)nc1` (configuration not stated) was 6.817%. The value for `CCCn1cc(-c2cc(-c3ccoc3)c(C#N)c(N)n2)c(C)n1` was 75.39%. As to `CN(C)Cc1cc(C2CCN(C(=O)C3CCCNC3)CC2)nn1C.Cl` (configuration not stated), the “Percent Effect” value is listed as -6.1%. In the case of `Cc1noc(NC(=O)c2ccc(OC(F)(F)F)cc2)n1` it was 102.9%; in that of `Cc1cccnc1CN1CCN(c2noc(-c3ccccc3)n2)CC1`, 100.3%; in that of `CC(C)NC(=O)c1sc2ccccc2c1[C@H]1CC[C@H](CN)CC1.Cl`, 6.071%.

As to `CCS(=O)(=O)Nc1cnn(Cc2cccc(C)c2)c1`, the “Percent Effect” value was -6.735%. On to `CN(C)C[C@@H]1CN(C2CCN(c3ccc(Cl)cc3)CC2)C[C@@H]1CO`, for which the “Percent Effect” value was 39.93%. In the case of `CCCc1nc(N2CCN(CC)CC2)c2c(n1)c(C)nn2CC` it was -31.53%; in that of `COc1cccc2sc(N3CCN(C(=O)c4cc(C)on4)CC3)nc12`, 101.6%.

For the molecule `Cc1ccc(C2(CN3CCN(Cc4cn(C)nc4C)CC3)CC2)cc1.Cl`, the “Percent Effect” value turned out to be 5.814%.

As for `Cc1ccc2c(c1)CCC2NCc1c(C)nn(C)c1N1CCOCC1.Cl` (configuration not stated), the “Percent Effect” value was -16.61%. Regarding `CCCNC(=O)CCC(=O)N1CCC(c2noc3cc(F)ccc23)CC1`, the “Percent Effect” value is given as 9.612%.

On to `Cn1nc(CN2CCCCC(N)C2)c2c(Cl)cccc21` (configuration not stated), for which the “Percent Effect” value was -3.376%. In the case of `CCC(C)N1CCC2(CC1)CN(c1cncnc1)C(=O)CO2.O=C(O)C(F)(F)F` (configuration not stated) it was -21.63%; in that of `CN(C)C(=O)CC1CC2(CCN(CC3CC3)CC2)Oc2ccccc21.O=C(O)C(F)(F)F` (configuration not stated), 11.01%. With `NC1(c2nc(-c3cccs3)cc(=O)[nH]2)CCCCC1`, the “Percent Effect” value is recorded as -38.51%. The value for `FC1(F)CCN(Cc2cccnc2)CC12CCN(c1ccccc1)C2.O=C(O)C(F)(F)F.O=C(O)C(F)(F)F.O=C(O)C(F)(F)F` (configuration not stated) was 107.1%; that for `CN(C)CCN1C(=O)C2(CCN(CC3CC3)CC2)c2ccccc21.O=C(O)C(F)(F)F.O=C(O)C(F)(F)F` was 2.693%; that for `Cc1cnn(CCNCc2csc(-c3ccsc3)n2)c1` was 107.8%.

Turning to `CCc1ccc(CN2Cc3nccn3CC(Cn3cncn3)C2)o1.O=C(O)C(F)(F)F` (configuration not stated), the “Percent Effect” value is 0.4246%. In the case of `CNC[C@H]1CC[C@H](c2cc(CN(C)S(=O)(=O)N(C)C)n(C)n2)CC1.Cl` it was -16.56%; in that of `CCn1ncc2c1C(COC)N(C(=O)c1cscn1)CC2.O=C(O)C(F)(F)F` (configuration not stated), -5.863%; in that of `Cl.O=C(C1CC1)N1CCOC2(CCNCC2)C1`, 27.3%. Consider `CCc1ccc(CN(CCCn2ccnc2)Cc2ccc(C)s2)o1.O=C(O)CC(O)(CC(=O)O)C(=O)O`, for which the “Percent Effect” value was 103.6%. In the case of `CNC(=O)COC1COC2(CCN(Cc3cccnc3)CC2)C1.O=C(O)C(F)(F)F` (configuration not stated) it was 22.59%; in that of `COc1ccccc1C(=O)N1CCNCC1C(N)=O.Cl` (configuration not stated), 5.705%; in that of `O=C(O)C(F)(F)F.O=C(c1cccnc1)N1CCC2(CCN(C(=O)c3ccco3)CC2)C1`, 23.94%. On to `Cc1cnn(CC2CCCCN2Cc2nc(C)c3ccccc3n2)c1` (configuration not stated), for which the “Percent Effect” value is given as 67.77%.

For `Cc1ncnc(N2CCCN(c3nc4ccccc4s3)CC2)c1C`, the “Percent Effect” value is reported as 10.22%. In the case of `Cc1cnc(CN(C)C2CCN(Cc3nc4ccccc4n3C)C2)o1` (configuration not stated) it was 96.91%; in that of `CSc1ccccc1C(=O)N1C[C@H]2CC[C@@H]1CN(C(=O)C1CCC1)C2`, 6.914%; in that of `O=C(O)C(F)(F)F.O=C(c1cccnc1)N1C[C@H]2CN(Cc3cccc(F)c3)C(=O)[C@H]2C1`, -29.23%. In the case of `CCn1nc(C)c2nc(C)nc(NCCc3ccc(C)cc3)c21` it was 69.41%. On to `CC(C)c1nc(CN2CCc3onc(-c4cccc(F)c4)c3C2)no1`, for which the “Percent Effect” value is 35.68%. The value for `CCN(CC)C(=O)CN(C)C(=O)c1ccc(-c2ccsc2)nc1C` was -2.005%.
